Several values for one entry are separate records, joined by “and”; a condition that tells them apart may be missing. Equal values may be shown once. This is part of a sample that, as a whole, favours compounds with a hit. Of some 83,000 tested, about 20% had one in any assay.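 The test compound was applied at a single concentration to cells in 96-well plates for 48 hours, and percent growth was recorded.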 Activity calls are given as the source filed them.
These molecules were tested on CCRF-CEM leukemia (assay: NCI-60 one-dose screen, 48 h (100 = growth as untreated, 0 = no growth, -100 = all killed)). Details: 0.25 µM.
Protocol: Growth inhibition of the CCRF-CEM human tumor cell line is measured as a screen for anti-cancer activity. Cells are grown in 96 well plates and exposed to the test compound for 48 hours. Compounds are tested at a single concentration, which is 10^-5 M for most compounds. The reported endpoint is percent growth (GI% or GIPRCNT), where numbers from 0 - 100% represent growth inhibition, and numbers from -100% - 0 represent cell death. For example, a value of 40 represents 60% growth inhibition. A value of 0 means no net growth occurred over the course of the experiment. A value of -40 indicates 40% of cells at the beginning of the experiment died by the end of the experiment. A value of -100 means all cells are dead at the end of the experiment.
NCI-60 Human Tumor Cell Lines Screen was performed using the standard one-dose NCI protocol, which is described in more detail at https://dtp.cancer.gov/discovery_development/nci-60/default.htm.
Compounds with GIPRCNT values below 10 were considered active. Activity score was based on GIPRCNT using the following formula: […]
Score is 0 for GIPRCNT values of 100 or above, 50 for GIPRCNT values of 0, and 100 for GIPRCNT values of -100.

SMILES	growth
CCCCCCCCCCCCCCCc1ccc(Cl)c(O)c1Cl (tested in a mixture with another compound)	18.3% (inactive)

Same assay, conditions: 10 µM

SMILES	growth
CCCCCCCCCCCCCCCc1ccc(Cl)c(O)c1Cl (tested in a mixture with another compound)	93% (inactive)
Cc1[nH]c(-c2nc3ccccc3[nH]2)c(C)c1C(=O)NC(C)C1CCCCC1 (stereo not given)	81.3% (inactive)

Same assay, conditions: 10 µM unless noted

SMILES	growth
O=C(O)CSCc1nc2ccccc2[nH]1	93.7% (inactive)
CCNC(=O)Nc1ccc(-c2nc3c(c(N4CCOC[C@@H]4C)n2)CCN(C2COC2)C3)cc1	52.8% (inactive) and 12.2% (inactive)
COc1cc(Nc2nc3ccccc3nc2NS(=O)(=O)c2ccc(NC(=O)c3ccc(C)c(OC)c3)cc2)cc(OC)c1	20% (inactive)
CC(/C=N/N1C(=O)c2ccccc2C1=O)c1ccccc1 (stereo not given)	110% (inactive)
CC(=O)c1ccc2c(c1)N(CCCN1CCN(CCO)CC1)c1ccccc1S2	80.8% (inactive) and 16.2% (inactive)
CCOc1ccc2cc(-c3nn(CC4CCNCC4)c4ncnc(N)c34)ccc2c1	88.4% (inactive) and 9.5% (active)
O=C1c2ccccc2C(=O)N1/N=C/c1ccc2c(c1)OCO2	93.1% (inactive)
Clc1ccc(SSc2ccc(Cl)cc2)cc1	97.9% (inactive)
COc1cc(NS(C)(=O)=O)ccc1Nc1c2ccccc2nc2c(C)cccc12	-11% (active)
COc1ccc2ccccc2c1/C=N/N1CCCCC1	96.7% (inactive)
Fc1ccccc1Nc1n[nH]c(=S)s1	-60% (active)
CC1CCCc2sc3nc(NNC(=O)c4cnccn4)n(-c4ccccc4)c(=O)c3c21 (stereo not given)	3.85% (active) and 0.781% (active)
COc1cc2c(c(OC)c1OC)-c1ccc(OC)c(=O)cc1[C@@H](NC(C)=O)CC2	8.93% (active) and 21.5% (inactive) and 3.02% (active)
O=C(CN1CCN(c2cc3c(cc2F)c(=O)c(C(=O)O)cn3C2CC2)CC1)Nc1ccc(Cl)cc1	77.4% (inactive) and 92.6% (inactive)
Cc1cccc(/C=C\C(=O)c2ccc(Cl)cc2)c1	84.3% (inactive) and 68.8% (inactive)
Cn1c(=O)n(-c2ccc(C(C)(C)C#N)cc2)c2c3cc(-c4cnc5ccccc5c4)ccc3ncc21	10.1% (inactive)
COc1ccc2c(=O)cc(-c3ccccc3)[nH]c2c1	14% (inactive) and 12.2% (inactive)
Nc1ncnc2c1ncn2C1CC(O)C(CO)O1 (stereo not given)	114% (inactive) and 99.2% (inactive)

SMILES	growth
Oc1c(Cl)cc(Cl)cc1Sc1cc(Cl)cc(Cl)c1O	23.1% (inactive) and 9.78% (active) and 61.2% (inactive)
OCc1ccccn1	103% (inactive)
CCOC(=O)C(C(=O)OCC)C(c1ccccc1)N1CCN(c2ccccc2)CC1 (stereo not given)	95.9% (inactive)
COc1cc(C(=O)c2ccc3c(c2)OCO3)cc(OC)c1OC	19.5% (inactive)
COc1cc2nc(N3CCC[C@@H](NC(=O)C4COc5ccccc5O4)C3)nc(N)c2cc1OC (stereo not given in full)	96.2% (inactive) and 103% (inactive)
CCC(O)c1ccccc1 (stereo not given)	103% (inactive) and 92% (inactive)
Cn1cc(-c2cc3c(Nc4ccc(CC(=O)Nc5cc(C(C)(C)C)on5)cc4)ncnc3[nH]2)cn1	14.3% (inactive) and 5.35% (active)
N/C(=N\N=C\c1ccc2c(c1)OCO2)N/N=C\c1ccc2c(c1)OCO2	50.6% (inactive) and 45.3% (inactive)
CCN(CC)CCCC(C)N(Cc1ccccc1)CC(O)c1ccc(Cl)cc1 (stereo not given)	103% (inactive) and 120% (inactive)
CO/N=C/C=C\C(=O)N/C=C/C[C@H]1/C=C/[C@H](O)/C=C\C=C\c2cccc(O)c2C(=O)O1	33% (inactive) and 32.7% (inactive)
CN1C(=O)C(N=Nc2ccc([N+](=O)[O-])cc2)SC1=S (stereo not given)	54.5% (inactive) and 40.8% (inactive)
NC(=S)N/N=C(\c1ccc(Br)cc1)C1CC1	52.5% (inactive) and 55.6% (inactive)
c1ccc2c(CC3=NCCN3)cccc2c1	99.8% (inactive)
O=CC(O)C(O)C(O)CO (stereo not given)	79.8% (inactive) and 98% (inactive)
C/C(=N\NC(=O)c1ccncc1)c1ccccc1O	16% (inactive) and 15.8% (inactive)
COc1ccc(NC(=S)Nc2ccccn2)cc1	90.8% (inactive)
N#C/C(=C1C=C/C(=N/O)C(Br)=C/1)c1ccccc1	4.04% (active)
O=[N+]([O-])c1ccc(/C=N\NC(=S)Nc2ccc(F)cc2)cc1	99.4% (inactive) and -3.91% (active)

Same assay, conditions: 100 µM

SMILES	growth
Cc1[nH]c(-c2nc3ccccc3[nH]2)c(C)c1C(=O)NC(C)C1CCCCC1 (stereo not given)	-72.7% (active)

— PubChem BioAssay (NCI)
